Assay [1] in a line: NCI Yeast Anticancer Drug Screen. Data for the rad50 strain (AID 155).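 Note: 0% = growth of vehicle-only cultures of the same strain.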 The conditions noted are these: S. cerevisiae rad50 strain growth inhibition, active compounds read high; at 50.0 µM unless noted. In outline: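 Yeast carrying a defined DNA repair defect were exposed to test compounds, and growth was compared with vehicle-treated controls to give percent inhibition.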
A short description of assay [2]: NCI Yeast Anticancer Drug Screen. Data for the mec2-1 strain (AID 157). The conditions noted are these: S. cerevisiae mec2-1 strain, active compounds read high; at 50.0 µM unless noted. In outline: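 Test agents were screened against the mec2-1 yeast strain, with defined DNA repair or cell cycle alteration. Growth was scored as inhibition against vehicle-only controls.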

The nature of assay [3]: NCI Yeast Anticancer Drug Screen. Data for the sgs1 mgt1 strain (AID 161).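 Note: 0% = growth of cultures given vehicle only.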 The conditions noted are these: S. cerevisiae sgs1 mgt1 strain, active compounds read high; at 50.0 µM unless noted. An outline of the steps: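 Mutant yeast exposed to compound; growth scored against vehicle-only wells.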
Assay [4] is described as follows: NCI Yeast Anticancer Drug Screen. Data for the cln2 rad14 strain (AID 165).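 Note: 0% = growth equal to vehicle treated cultures.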 The conditions noted are these: S. cerevisiae cln2 rad14 strain, active compounds read high; at 50.0 µM unless noted. An outline of the steps:
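Growth of compound-exposed yeast (cln2 rad14 genotype) measured and expressed as inhibition relative to vehicle.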

A short description of assay [5]: NCI Yeast Anticancer Drug Screen. Data for the bub3 strain (AID 167). The conditions noted are these: S. cerevisiae bub3 mutant strain, active compounds read high; at 50.0 µM unless noted. An outline of the steps: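 Compounds were applied to a genetically altered yeast strain carrying a cell-cycle control defect. Growth inhibition was scored against vehicle-treated controls.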

A short description of assay [6]: NCI Yeast Anticancer Drug Screen. Data for the mlh1 rad18 strain (AID 175). The conditions noted are these: S. cerevisiae mlh1 rad18 strain growth inhibition, active compounds read high; at 50.0 µM unless noted. In outline: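 In this whole-cell yeast screen, a strain with altered DNA damage repair is challenged with compound, and its growth is measured against matched vehicle-treated controls.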

Values joined by “and” are separate entries in the source; they are usually repeats but may differ in a detail not shown here. Identical values can stand only once. Compounds without any hit were thinned out: in the full panel of roughly 79,000, 15% have a hit. Values without a mark were called inactive. Active and inactive are the calls of the source. Cut-off read from the data, not from the text of the source: active = growth inhibition above about 70%; inactive = the rest.

Regarding `Cc1nnc(N)nc1C`, the growth inhibition in assay [1] is 33%; in assay [2] it was 9.5%; in assay [3], -10.1%; in assay [4], -0.8%; in assay [5] it was -1.3%; in assay [6], 13.6%.

As for `COc1cccc(C2SC(N)=Nc3c2c(C)nn3C(=O)c2ccccc2O)c1` (stereo not given), the growth inhibition in assay [1] is 19.7%; in assay [2], 9.25%; in assay [3], 33.1%; in assay [4], 17.6%; in assay [5], 38%; in assay [6] it was 24.9%.

With `CC(=O)OCCc1cc2ccccc2oc1=O`, the growth inhibition in assay [1] was -9.05%; in assay [2], 23.9%; in assay [3], -16.8%; in assay [4] it was 8.6%; in assay [5], 12.2%; in assay [6] it was 9.25%.

Turning to `O=c1cc(N2CCOCC2)n2ccccc2n1`, the growth inhibition in assay [1] was -4.4%; in assay [2], -4.15%; in assay [3], 8%; in assay [4], -20.6%; in assay [5], -8.35%; in assay [6], 8.1%.

`O=c1[nH][nH]c(=O)c2c([N+](=O)[O-])cccc12`: the growth inhibition in assay [1] was -17.6%; in assay [2], -8.6%; in assay [3], -3.8%; in assay [4], -37.5%; in assay [5], 0.35%; in assay [6], -0.35%.

Take `Cc1ccc(C)c(Nc2c(C)ccc(C)c2C(=O)O)c1`: the growth inhibition in assay [1] was -5.3%; in assay [2], -1.05%; in assay [3] it was 12.4%; in assay [4] it was 14%; in assay [5], -10.1%; in assay [6], -12.6%.

Turning to `NNc1nc(N2CCCCC2)c2[nH]cnc2n1`, the growth inhibition in assay [1] was 1.1%; in assay [2], -7.65%; in assay [3] it was -5.6%; in assay [4] it was 0.1%; in assay [5] it was 11.8%; in assay [6] it was 4.95%.

Regarding `O=S(=O)(N/N=C1\CC2CCC1C2)c1ccccc1` (stereo not given), the growth inhibition in assay [1] is -7.05%; in assay [2], -16.1%; in assay [3] it was -16.9%; in assay [4], 27.8%; in assay [5] it was 21.4%; in assay [6], 4.4%.

Take `O=C(N/N=C/c1ccc(Cl)cc1)c1cccc([N+](=O)[O-])c1`: the growth inhibition in assay [1] was -1.5%; in assay [2], 7.7%; in assay [3], -3.6%; in assay [4], 4.25%; in assay [5] it was 8.35%; in assay [6], -5.7%.

For `O=C(CCCC(=O)N/N=C/c1ccccc1O)N/N=C\c1ccccc1O`, the growth inhibition was 4.55% in assay [1]; -6.65% in assay [2]; -20.4% in assay [3]; 3.35% in assay [4]; -3.5% in assay [5]; -12.9% in assay [6].

As to `CCCCCCCS(=O)c1nc2ccccc2s1` (stereo not given), the growth inhibition is 37.2% in assay [1]; 15.2% in assay [2]; 60.9% in assay [3]; 20.2% in assay [4]; 42.8% in assay [5]; 27.6% in assay [6].

`CC(C)OC(=O)C(O)c1ccccc1` (stereo not given): the growth inhibition was 18.2% in assay [1]; -17.1% in assay [2]; -25.4% in assay [3]; -50% in assay [4]; -9.45% in assay [5]; 8.2% in assay [6].

Regarding `Cc1ccc(N(C)S(=O)(=O)c2ccccc2[N+](=O)[O-])cc1`, the growth inhibition is 19.1% in assay [1]; -17.6% in assay [2]; 28.3% in assay [3]; 12.1% in assay [4]; 14.1% in assay [5]; 19.6% in assay [6].

On to `CC(=O)CC(=O)N1CCc2ccccc21`, for which the growth inhibition in assay [1] is 3.8%; in assay [2] it was -14.9%; in assay [3], 3.8%; in assay [4] it was 2.55%; in assay [5], -19.6%; in assay [6], 1.1%.

For the compound `c1ccc(CNc2nnnc3ccccc23)cc1`, the growth inhibition in assay [1] is -2.75%; in assay [2] it was -1.45%; in assay [3] it was -2.4%; in assay [4], -30.8%; in assay [5], -14.5%; in assay [6], 2.2%.

With `COc1cccc(C(=O)C2N=NCC2c2ccccc2)c1` (stereo not given), the growth inhibition was -17.4% in assay [1]; -5% in assay [2]; 2% in assay [3]; -15.2% in assay [4]; 61.5% in assay [5]; 29.9% in assay [6].

In the case of `C/C(CCC(CC(=O)O)C(C)C)=N\NC(N)=O` (stereo not given), the growth inhibition in assay [1] was -5.85%; in assay [2], 1.8%; in assay [3], -6.65%; in assay [4], -35.9%; in assay [5], -27.4%; in assay [6], 4.65%.

With `CCOC(=O)C/C(=N\NC(=O)c1ccccc1O)C(=O)OCC`, the growth inhibition in assay [1] was 5.8%; in assay [2] it was 1.95%; in assay [3] it was 5.85%; in assay [4], 0.9%; in assay [5] it was 3.3%; in assay [6], 29.9%.

Take `CCc1nnc2c(C)c(C)nc(C)n12`: the growth inhibition in assay [1] is 21.2%; in assay [2], 1.55%; in assay [3], -16%; in assay [4] it was -16.1%; in assay [5] it was 17.2%; in assay [6] it was 1.6%.

Regarding `C=C(C)C(=O)Oc1ccccc1/C=C/C(=O)CCCCCC`, the growth inhibition in assay [1] was -8.45%; in assay [2], -14.1%; in assay [3], -20.4%; in assay [4], -9.1%; in assay [5], -11%; in assay [6] it was 4.4%.

For the compound `O=C(O)c1ccc([N+](=O)[O-])cc1Br`, the growth inhibition is 3.5% in assay [1]; -2.85% in assay [2]; -4.65% in assay [3]; -45% in assay [4]; -23.6% in assay [5]; 6.2% in assay [6].

As to `COc1cc(N=C=S)ccc1NC(=O)c1cc(Br)cc(Br)c1O`, the growth inhibition was 55.9% in assay [1]; 39.4% in assay [2]; 46.6% in assay [3]; 31.2% in assay [4]; 1.15% in assay [5]; 45% in assay [6].

As for `Cc1ccc(CC2CC(=O)NC2=O)cc1` (stereo not given), the growth inhibition in assay [1] was 13.6%; in assay [2], -2.95%; in assay [3] it was 22.1%; in assay [4], 2.15%; in assay [5], 10.5%; in assay [6], -3.8%.

For `C=CCS(=O)(=O)CC=C`, the growth inhibition in assay [1] is 23.9%; in assay [2], -12.5%; in assay [3], -7.3%; in assay [4], 3%; in assay [5] it was -15.6%; in assay [6] it was 17.9%.

`CN1C(=O)N(C)C2(O)c3ccccc3C(=O)C12O` (stereo not given): the growth inhibition in assay [1] is 14.6%; in assay [2], 2.9%; in assay [3], 18.9%; in assay [4], 15%; in assay [5], 19.8%; in assay [6], 38.9%.

Take `CC(=O)Oc1ccccc1C(=O)N(N)CCSc1ccc(Cl)cc1`: the growth inhibition in assay [1] was -0.45%; in assay [2], 1.15%; in assay [3], 11.2%; in assay [4], -32.2%; in assay [5], -12.5%; in assay [6] it was -1%.

In the case of `CC(=O)CC(=O)Nc1ccc(-c2ccc(NC(=O)CC(C)=O)c(Cl)c2)cc1Cl`, the growth inhibition in assay [1] is -22.2%; in assay [2], -27.7%; in assay [3], -10.2%; in assay [4], 1.9%; in assay [5] it was -16.6%; in assay [6], -6.35%.

In the case of `O=S(=O)(O)c1ccc2c(ccc3ccccc32)c1`, the growth inhibition in assay [1] was -18.4% and -3.8%; in assay [2] it was -0.25% and -18.4%; in assay [3], -2.9% and -14.2%; in assay [4], -0.9% and 21.6%; in assay [5], 1.35% and 28.1%; in assay [6], 5.7% and -23.1%.

Regarding `COc1ccc2oc3cc(Cl)ccc3c(=O)c2c1`, the growth inhibition in assay [1] was 4.8%; in assay [2], 0.85%; in assay [3], -8.85%; in assay [4], 4.35%; in assay [5], 30.4%; in assay [6], 14.2%.

For `O=[N+]([O-])c1nccn1CC1OC(n2ccnc2[N+](=O)[O-])C(O)C(O)C1O` (stereo not given), the growth inhibition in assay [1] is 0.3%; in assay [2] it was 2.6%; in assay [3] it was -2.95%; in assay [4] it was 5.9%; in assay [5], 25.3%; in assay [6] it was 6.25%.

As to `ClC(Cl)CN(Cc1ccccc1)c1ncc[nH]1`, the growth inhibition in assay [1] was 22.5%; in assay [2], 6.25%; in assay [3], 28%; in assay [4], -59.2%; in assay [5], 8.05%; in assay [6] it was 17.6%.

As to `O=C(/C(=C1\SS/C(=C(/C(=O)c2ccccc2)c2ccccc2)S1)c1ccccc1)c1ccccc1`, the growth inhibition is 34.6% in assay [1]; 14.6% in assay [2]; 17.7% in assay [3]; 7.3% in assay [4]; 5.75% in assay [5]; 6.45% in assay [6].

Regarding `CCC(C)(O)c1cn(-c2ccc(Cl)cc2)nn1` (stereo not given), the growth inhibition in assay [1] is -31.4%; in assay [2] it was -32.9%; in assay [3] it was -4.4%; in assay [4], 16.4%; in assay [5], -6.55%; in assay [6], 0.25%.

In the case of `COc1ccc(N=C=Nc2ccc(OC)cc2)cc1`, the growth inhibition was -1.45% in assay [1]; -15% in assay [2]; 4.15% in assay [3]; 9.6% in assay [4]; -10.2% in assay [5]; -13.6% in assay [6].

For the compound `CN1NC(c2ccccc2)=C(C#N)C(=O)CC1c1ccccc1` (stereo not given), the growth inhibition in assay [1] was 6.8%; in assay [2], -2.5%; in assay [3], 13.1%; in assay [4], -1.4%; in assay [5] it was 8.95%; in assay [6], 10.2%.

As to `c1ccc(-n2ncn[n+]2-c2ccccc2)cc1`, the growth inhibition in assay [1] was 6.55%; in assay [2], 4.4%; in assay [3], -0.3%; in assay [4] it was 28.4%; in assay [5] it was 32.8%; in assay [6], 5.15%.

Regarding `COc1cccc(C#CC(=O)O)c1`, the growth inhibition in assay [1] is -25.6%; in assay [2] it was -20.9%; in assay [3], -18.9%; in assay [4], -5.35%; in assay [5], -21.9%; in assay [6], -11.6%.

For `OC(CN1CCCC2CCCCC21)c1cc2c(c3ccccc13)CCCC2` (stereo not given), the growth inhibition is 98.2% (active) in assay [1]; 96.7% (active) in assay [2]; 99.5% (active) in assay [3]; 93.7% (active) in assay [4]; 98.5% (active) in assay [5]; 99.5% (active) in assay [6].

`OC1CSc2nc3ccccc3n2C1` (stereo not given): the growth inhibition in assay [1] is 17.6%; in assay [2], 9.25%; in assay [3] it was 12.3%; in assay [4] it was 9.7%; in assay [5], 20.8%; in assay [6], 38.9%.

Take `COCC(C)OC(=O)COc1ccccc1` (stereo not given): the growth inhibition was 1.05% in assay [1]; -21.6% in assay [2]; -10.4% in assay [3]; -46.5% in assay [4]; -4.35% in assay [5]; -6.65% in assay [6].
